Shown are actives, neighbours in structure and some others; about 2.3% of the full set was active somewhere.
Giardia killer – Small Molecules that selectively kill Giardia lamblia: qHTS; 340,000 tested, 0.15% active; activity change, % at 7.66 µM, hits read low; Giardia lamblia trophozoite viability; in the data active means activity change below about -80%; inconclusive means between about -30% and that limit;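 further: parasites exposed to compound for two days anaerobically before the ATP read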
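Killing of trophozoites was scored by loss of ATP luminescence after a 48 hrs anaerobic exposure to compounds at 37 deg C, using 100 cells per well.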
Nrf2 block – Nrf2 qHTS screen for inhibitors. Potency, µM (doses to about 46 µM), usual class: inhibitors. A549 ARE-Fluc reporter, luciferase luminescence, 18-24 h. 360,000 tested, 2.1% active; further: nearly all actives have a fitted effect of over 60% in size
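Nrf2 function is reported as luminescence of an ARE-controlled luciferase in A549 cells. Compounds were tested at several concentrations, and a CellTiter-Fluor read on the same wells flagged cytotoxicity.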
Apoferritin bind – qHTS Assay for Identification of Novel General Anesthetics; Ferritin light chain (Equus caballus), P02791; apoferritin/1-aminoanthracene competitive binding, fluorescence; Potency, µM (titrated, usually from 77.5 µM), usual class: inhibitors; 350,000 tested, 0.074% active; AID 485281, 2010; further: nearly all actives have a fitted effect of over 20% in size
Target sequence (P02791 2-175 limits assumed): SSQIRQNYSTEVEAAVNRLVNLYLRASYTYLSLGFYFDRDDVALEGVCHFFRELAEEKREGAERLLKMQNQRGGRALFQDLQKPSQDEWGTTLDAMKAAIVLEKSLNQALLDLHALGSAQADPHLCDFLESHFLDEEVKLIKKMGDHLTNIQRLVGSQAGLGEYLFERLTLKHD
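Apoferritin-based anesthetic binding model; compound displacement of fluorescent 1-AMA measured as endpoint fluorescence after 10 minutes at room temperature, scaled to free-ligand and complex controls.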
mIDH1 inhibitor – qHTS for Inhibitors of mutant isocitrate dehydrogenase 1 (IDH1): qHTS; Isocitrate dehydrogenase [NADP] cytoplasmic (Homo sapiens), O75874; IDH1-R132H enzyme, NADPH consumption, diaphorase/resazurin fluorescence; Potency, µM (titrated, usually from 76.6 µM), most hits filed as inhibitors; 390,000 tested, 0.093% active; AID 602179, 2012; further: nearly all actives have a fitted effect of over 65% in size
Target sequence (O75874 whole entry R132H, stated change not applied): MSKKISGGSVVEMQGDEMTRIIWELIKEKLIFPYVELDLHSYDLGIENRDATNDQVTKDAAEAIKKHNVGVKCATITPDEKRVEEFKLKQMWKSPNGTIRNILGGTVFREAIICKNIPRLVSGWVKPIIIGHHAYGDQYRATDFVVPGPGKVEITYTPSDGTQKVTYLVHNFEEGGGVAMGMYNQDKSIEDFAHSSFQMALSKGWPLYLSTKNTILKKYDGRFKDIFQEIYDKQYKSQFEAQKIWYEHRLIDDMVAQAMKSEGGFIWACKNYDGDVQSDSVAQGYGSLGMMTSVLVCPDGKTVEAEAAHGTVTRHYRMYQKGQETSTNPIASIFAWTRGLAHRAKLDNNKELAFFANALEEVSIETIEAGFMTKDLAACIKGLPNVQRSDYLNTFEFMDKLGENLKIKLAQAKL
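IDH1-R132H (0.5 ug/mL) preincubated 30 min with compound, then NADPH (0.016 mM) and alpha-KG (2 mM) added; 80 min at RT, pH 7.5. Remaining NADPH coupled via diaphorase/resazurin to fluorescence (540/590 nm); concentration-response curves normalized to no-enzyme control.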
Nrf2 activator – qHTS of Nrf2 Activators; 410,000 tested, 0.31% active; AID 624171, 2012; AREc32 ARE-luciferase reporter (MCF7-derived line), luminescence, 24 h; Potency, µM (highest dose often 46.1 µM), hits mostly activators; further: nearly all actives have a fitted effect of over 65% in size
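Quantitative high-throughput format: AREc32 reporter cells, 1000 per well, received compound by pin transfer and were incubated 24 hr at 37 deg C, 5% CO2, before Steady-Glo luminescence detection.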
A549 tox – Nrf2 qHTS screen for inhibitors: counterscreen for cytotoxicity | 390,000 tested, 0.16% active | AID 504648, 2011 | A549 ARE-Fluc cells, CellTiter-Fluor viability, 18-24 h | Potency, µM (top dose mostly 46 µM), hits mostly inhibitors
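Cytotoxicity counterscreen: CellTiter-Fluor fluorescence was measured in A549 ARE_Fluc cells after 18-24 h of compound exposure in a concentration series. The subsequent BugLite luminescent read reports ARE-luciferase activity.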
Hits are given with their value; - = inactive; ? = inconclusive; . = not tested or not shown. Unless noted, the call rests on the fitted dose curve; in most records, active means well fitted curve in the direction sought with a large enough effect; inconclusive means small, poorly fitted or top-dose-only effect, or another doubt; inactive means no such curve, though single readings can be large; an effect the other way counts as inactive or inconclusive.

SMILES	Giardia killer	Nrf2 block	Apoferritin bind	mIDH1 inhibitor	Nrf2 activator	A549 tox
CCCCNC(=O)C(CC)Sc1nc2ccccc2c(=O)n1CCc1ccc(OC)c(OC)c1 (stereo unspecified)	.	.	-	-	-	-
CCNC(=S)N(CCc1cccc(C)c1)Cc1cc2cc(OC)c(OC)cc2[nH]c1=O	?	23µM	-	-	-	-
COc1ccc(NC(=O)Nc2nnc(-c3ccco3)s2)cc1	-	?	-	-	13µM	-
COC(=O)c1cc2sc(C)cc2n1Cc1nc(-c2ccc(C)cc2)oc1C	.	-	-	.	-	-
CCN(CC)C(=O)CSc1nnc2nnc3cc(OC)ccc3n12	-	18µM	-	-	-	?
COC(=O)c1ccccc1NC(=O)c1ccc(F)cc1F	.	-	.	.	.	-
CCn1ccc2cc(S(=O)(=O)N3CCC(C(=O)NCc4ccc(OC)cc4)CC3)ccc21	.	.	-	-	-	-
O=C(O)CSCC(=O)Nc1ccc(C2CCCCC2)cc1	-	5.2µM	?	-	-	-
Cc1ccc(/C=C/C(=O)c2ccccc(=O)c2O)c(C)c1	-	21µM	?	-	-	?
Cc1ccc(Cl)cc1N(C(=O)c1csnn1)C(C(=O)NC1CCCC1)c1ccco1 (stereo unspecified)	-	-	-	-	-	-
Cc1noc(C)c1CSCC(=O)N1CCN(c2ccc([N+](=O)[O-])cc2)CC1	-	21µM	?	-	-	?
O=c1c2c(C(F)(F)F)cc(C(F)(F)F)nc2[nH]n1-c1ccccc1	-	-	-	-	-	-
CN1C(=O)c2ccccc2Sc2ccc(NC(=O)Nc3ccccc3F)cc21	.	21µM	-	-	-	-
Cc1cccn2c(=O)c3cc(C(=O)NCCN4CCOCC4)c(=N)n(Cc4ccc(F)cc4)c3nc12	-	16µM	-	-	-	?
COc1ccc(C(=O)Nc2cccc([N+](=O)[O-])c2)cc1Br	-	?	.	-	-	-
COc1ccc(-c2nn3c(-c4cc(C)[nH]n4)nnc3s2)cc1	-	-	.	.	.	-
CC(=O)c1ccc(Nc2ccc([N+](=O)[O-])c3nonc23)cc1	-	-	-	-	11µM	?
O=C(c1ccc2c(=O)n(Cc3ccco3)c(=S)[nH]c2c1)N1CCN(Cc2ccc3c(c2)OCO3)CC1	-	16µM	.	.	.	?
O=C(Nc1ccc2snnc2c1)Nc1cccc2ccccc12	-	16.4µM	-	-	-	-
O=C(O)c1cccc(NS(=O)(=O)c2ccc(Cl)c(C(=O)Nc3cccc([N+](=O)[O-])c3)c2)c1	-	-	.	-	-	-
Cc1ccc(-n2c(SCC(=O)NCc3ccccc3)nc3n[nH]c(C)c3c2=N)cc1Cl	.	.	-	-	-	-
CCCCCCC(=O)N/N=C/c1ccc(Br)cc1	-	-	?	-	-	-
NC(=O)c1sc2nc3c(c(-c4ccco4)c2c1N)CCC3	-	5.8µM	-	-	-	-
O=C(Cc1ccc(-n2c(=O)[nH]c3ccsc3c2=O)cc1)N1CCN(c2ccc(Cl)cc2)CC1	-	23µM	-	-	-	-
Cc1nc(NCc2ccccn2)c2ccccc2n1	-	6.5µM	-	-	-	-
SMILES	Giardia killer	Nrf2 block	Apoferritin bind	mIDH1 inhibitor	Nrf2 activator	A549 tox
Cc1ccc(C)c(NC(=O)CN(C)C(=O)c2cccc(S(=O)(=O)N3CCCC3)c2)c1	-	-	.	-	-	-
CC(=O)Nc1ccc(S(=O)(=O)Nc2ccc(C)c([N+](=O)[O-])c2)cc1	-	26µM	-	-	-	-
Cc1ccc2c(c1)nnn2C1CCN(S(=O)(=O)c2ccc(C(=O)N3C(C)CCCC3C)cc2)CC1 (stereo unspecified)	-	10.3µM	?	-	-	?
CCc1nc(NC(C)C)c2oc3ccccc3c2n1	-	-	-	-	-	-
COc1ccc(C(=O)O)cc1COc1ccc(NC(C)=O)cc1	.	-	.	.	.	-
CCn1c2c(c(=N)c3c1CCC3)CCC2	-	-	-	-	-	-
COc1ccc(Cc2nn3c(-c4ccccc4Br)nnc3s2)cc1	-	16µM	-	-	-	-
O=C(CSc1ncnc2ccccc12)NCc1ccco1	-	-	-	-	-	-
CC(=O)NC(c1cc(Cl)c2ccccc2c1O)C(C)C (stereo unspecified)	-	-	.	.	-	-
N#Cc1ccccc1OC1=NS(=O)(=O)c2ccccc21	.	-	.	.	.	-
COc1ccccc1/C=C\C(=O)O	.	.	-	.	.	.
CC(C)C[C@H](NC(=O)CNC(=O)[C@H](C)NC(=O)[C@H](CC(C)C)NC(=O)[C@H](CCCNC(=N)N)NC(=O)[C@H](Cc1cnc[nH]1)NC(=O)[C@@H](NC(=O)[C@@H](N)C(C)C)[C@@H](C)O)C(=O)N[C@@H](CC(C)C)C(=O)N[C@@H](CO)C(=O)N[C@@H](CCCNC(=N)N)C(=O)N[C@@H](CO)C(=O)NCC(=O)NCC(=O)N[C@H](C(=O)N[C@H](C(=O)N[C@@H](CCCCN)C(=O)N[C@@H](CC(N)=O)C(=O)N[C@@H](CC(N)=O)C(=O)N[C@@H](Cc1ccccc1)C(=O)N[C@H](C(=O)N1CCC[C@H]1C(=O)N[C@H](C(=O)N[C@@H](CC(N)=O)C(=O)N[C@H](C(=O)NCC(=O)N[C@@H](CO)C(=O)N[C@@H](CCCCN)C(=O)N[C@@H](C)C(=O)N[C@@H](Cc1ccccc1)C(N)=O)C(C)C)[C@@H](C)O)C(C)C)C(C)C)C(C)C	.	.	-	.	.	.
CS(=O)(=O)N1CCN(c2ccccc2NC(=O)c2ccc([N+](=O)[O-])o2)CC1	-98	-	-	-	8.9µM	-
CCCCC(=O)Nc1nc(C)c(-c2csc(Nc3cc(Cl)ccc3OC)n2)s1	-	-	-	-	-	-
COc1ccc(N(C(=O)c2ccncc2)S(=O)(=O)c2ccc3c4c(cccc24)C(=O)N3C)cc1	-	?	-	-	-	-
COc1ccc(C)cc1NC(=O)Nc1cccc(OCc2cc(=O)n3ccc(C)cc3n2)c1	.	.	-	-	-	-
C=CC(=O)Nc1cccc(N(C)c2ccnc(Nc3ccc(N4CCN(C)CC4)cc3)n2)c1	?	?	.	-	-	1µM
CCCN(CCC)C(=O)c1cc2c(=O)[nH]c3ccc(C)cc3c2s1	-	18µM	?	-	-	-
CCc1ccccc1NC(=O)CN1CCN(C(=O)CNC(=O)Cc2cccc3ccccc23)CC1	-	15µM	.	-	-	-
O=C(CCC1N=C2c3ccccc3N=C(SCC(=O)Nc3ccc(F)cc3)N2C1=O)NCc1ccco1 (stereo unspecified)	.	.	-	-	-	-
COC(=O)[C@@]12CCCN1[C@H](c1ccc(-c3ccc(OC)cc3)c(OC)c1)[C@@H]1C(=O)N(C)C(=O)[C@@H]12	-	-	.	-	-	-
CC1=C(C(=O)N2CCCCCC2)CC(CC(=O)NCc2cccs2)C(=O)N1Cc1ccccc1 (stereo unspecified)	.	.	.	.	-	.
Cc1ccc(C(=O)c2cc([N+](=O)[O-])ccc2N2CCCCC2)cc1	-	?	-	-	-	16µM
NCC(=O)N[C@@H](CCCN=C(N)N)C(=O)NCC(=O)N[C@@H](CC(=O)O)C(=O)N[C@@H](CO)C(=O)O	.	.	-	.	.	.
CS(=O)(=O)N1CCN(c2ccccc2NC(=O)c2ccc3c(c2)OCCO3)CC1	-	-	-	-	-	-
O=S(=O)(Nc1cc(O)cc2cccnc12)c1ccc(Cl)s1	.	-	?	.	.	-
O=C(/C=C/c1ccccc1)NC(NC(=S)Nc1cc(Cl)ccc1Cl)C(Cl)(Cl)Cl (stereo unspecified)	-	4.1µM	-	-	-	?
Cc1ccc2nc(CSc3nc(C)nc4c3oc3ccccc34)[nH]c2c1	-	18µM	.	.	-	?
Cc1cccc(NC(=O)c2nc[nH]c2C(=O)N[C@@H](C)C(=O)OC(C)(C)C)c1	-	?	18µM	-	-	-

Screening results as filed in PubChem BioAssay.
